Conditions in all cases: mRNA level, 48 h; actives raise or lower the signal
Read-out in one experiment: CYP2C8 (gene 1558)
Briefly: LTEA_HepaRG_CYP2C8: Life Technologies and Expression Analysis (LTEA) Assay for CYP2C8 using HepaRG (AID 2283483). An outline of the steps: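 HepaRG (human liver line), 48 h chemical exposure, 8-pt half-log series from 100 uM, 0.5% DMSO vehicle. Readout: CYP2C8 transcript by qRT-PCR, housekeeping-normalized. Bidirectional fit vs DMSO baseline.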

Read-out in another experiment: CYP2C9 (gene 1559)
Briefly: LTEA_HepaRG_CYP2C9: Life Technologies and Expression Analysis (LTEA) Assay for CYP2C9 using HepaRG (AID 2283484). An outline of the steps: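 HepaRG, 48 h dosing, 8-pt half-log series, top 100 uM, 0.5% DMSO vehicle. Read-out: CYP2C9 transcript by TaqMan qRT-PCR, housekeeping-normalized (ACTB/GAPDH/POLR2A). Gain or loss fitted vs DMSO baseline.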

Read-out in the next experiment: CYP2E1 (gene 1571)
Briefly: LTEA_HepaRG_CYP2E1: Life Technologies and Expression Analysis (LTEA) Assay for CYP2E1 using HepaRG (AID 2283485). In outline:
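Assay uses 48 h exposure of HepaRG hepatic cells, eight concentrations to 100 uM. Expression of CYP2E1 is quantified by TaqMan qRT-PCR with ACTB, GAPDH and POLR2A normalization; curves fitted in both directions relative to vehicle.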

Read-out in a further experiment: CYP4A11 (gene 1579)
In words: LTEA_HepaRG_CYP4A11: Life Technologies and Expression Analysis (LTEA) Assay for CYP4A11 using HepaRG (AID 2283486). In outline: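 Differentiated HepaRG cells, serum-free induction medium, exposed 48 h in duplicate to 8-point half-log series from 100 uM in 0.5% DMSO. CYP4A11 mRNA measured by qRT-PCR, normalized to ACTB, GAPDH, POLR2A; bidirectional fit versus DMSO.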

Read-out in experiment [1]: Cytochrome P450 3A4 (Homo sapiens) (UniProt P08684)
In words: LTEA_HepaRG_CYP3A4: Life Technologies and Expression Analysis (LTEA) Assay for CYP3A4 using HepaRG (AID 2283487). In outline: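 HepaRG, 48 h exposure, 8-pt CRC from 100 uM (half-log), 0.5% DMSO, duplicates; serum-free induction medium. Readout: CYP3A4 mRNA, qRT-PCR, ACTB/GAPDH/POLR2A normalization. Bidirectional fit vs DMSO.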

Read-out in experiment [2]: DNA damage-inducible transcript 3 (DDIT3), DDIT3 (gene 1649)
In words: LTEA_HepaRG_DDIT3: Life Technologies and Expression Analysis (LTEA) Assay for DNA damage-inducible transcript 3 (DDIT3) using HepaRG (AID 2283488). An outline of the steps:
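Eight-point concentration-response (100 uM highest, half-log dilutions) in HepaRG, 48 h, duplicate wells. Endpoint: qRT-PCR mRNA, normalized (ACTB, GAPDH, POLR2A), bidirectional fitting with DMSO as baseline.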

Read-out in experiment [3]: Pro-epidermal growth factor (Homo sapiens) (UniProt P01133)
Briefly: LTEA_HepaRG_EGF: Life Technologies and Expression Analysis (LTEA) Assay for Epidermal growth factor (EGF) using HepaRG (AID 2283489). An outline of the steps:
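Differentiated human HepaRG cells, plated 48 h then switched to serum-free induction medium, were exposed for 48 h to test chemicals (8-point half-log series, top 100 uM, 0.5% DMSO). EGF mRNA was quantified by qRT-PCR, normalized to ACTB, GAPDH, POLR2A.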

Read-out in experiment [4]: Early growth response protein 1 (EGR1) transcription factor, EGR1 (gene 1958)
In words: LTEA_HepaRG_EGR1: Life Technologies and Expression Analysis (LTEA) Assay for Early growth response protein 1 (EGR1) transcription factor using HepaRG (AID 2283490). An outline of the steps:
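HepaRG, 48 h exposure, 8-pt half-log series from 100 uM, 0.5% DMSO vehicle; EGR1 transcript by TaqMan qRT-PCR (Fluidigm array), housekeeping-normalized; bidirectional fit relative to DMSO baseline.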

Read-out in experiment [5]: Cytochrome P450 3A7 (Homo sapiens) (UniProt P24462)
Briefly: LTEA_HepaRG_CYP3A7: Life Technologies and Expression Analysis (LTEA) Assay for CYP3A7 using HepaRG (AID 2283492). In outline:
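HepaRG cells plated 48 h, then dosed in serum-free induction medium for 48 h at 8 concentrations (top 100 uM, half-log steps, 0.5% DMSO). CYP3A7 mRNA by qRT-PCR, normalised to ACTB/GAPDH/POLR2A; bidirectional fit versus DMSO.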

Read-out in the next experiment: CYP3A5 (gene 1577)
In words: LTEA_HepaRG_CYP3A5: Life Technologies and Expression Analysis (LTEA) Assay for CYP3A5 using HepaRG (AID 2283493). In outline: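 Readout was CYP3A5 mRNA by qRT-PCR. HepaRG cultures were exposed for 48 h in serum-free induction medium to chemicals at up to 100 uM, and responses were fitted in both directions relative to DMSO vehicle.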

Read-out in experiment [6]: Fatty Acid-Binding Protein 1 (FABP1), FABP1 (gene 2168)
In words: LTEA_HepaRG_FABP1: Life Technologies and Expression Analysis (LTEA) Assay for Fatty Acid-Binding Protein 1 (FABP1) using HepaRG (AID 2283494). In outline:
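qRT-PCR readout of FABP1 transcript (normalized to three housekeeping genes) after 48 h chemical exposure of HepaRG cells; eight concentrations, half-log steps, max 100 uM, 0.5% DMSO vehicle; gain or loss fitted relative to DMSO baseline.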

Read-out in experiment [7]: Cytochrome P450 4A22 (Homo sapiens) (UniProt Q5TCH4)
In words: LTEA_HepaRG_CYP4A22: Life Technologies and Expression Analysis (LTEA) Assay for Cytochrome P450 4A22 (CYP4A22) using HepaRG (AID 2283495). An outline of the steps:
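qRT-PCR of CYP4A22 mRNA (Fluidigm TaqMan, normalized to three housekeeping genes) after 48 h chemical exposure of HepaRG cells; 8-point half-log series, top 100 uM, 0.5% DMSO vehicle. Bidirectional curve fitting vs DMSO baseline.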

Read-out in experiment [8]: Cytochrome P450 7A1 (Homo sapiens) (UniProt P22680)
In words: LTEA_HepaRG_CYP7A1: Life Technologies and Expression Analysis (LTEA) Assay for Cytochrome P450 7A1 (CYP7A1) using HepaRG (AID 2283496). An outline of the steps: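 Using 0.5% DMSO as vehicle and baseline, chemicals were tested in duplicate over an 8-point range from 100 uM on HepaRG cells for 48 h; qRT-PCR signals were normalised to ACTB, GAPDH and POLR2A.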

Read-out in experiment [9]: Glutathione S-Transferase (GSTA2), GSTA2 (gene 2939)
Briefly: LTEA_HepaRG_GSTA2: Life Technologies and Expression Analysis (LTEA) Assay for Glutathione S-Transferase (GSTA2) using HepaRG (AID 2283497). In outline: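 qRT-PCR readout of GSTA2 transcript, normalized to three housekeeping genes, fitted bidirectionally against 0.5% DMSO baseline. Differentiated HepaRG cells received compound for 48 h at 8 concentrations (top 100 uM, half-log steps).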

Read-out in experiment [10]: Glutamate-cysteine ligase catalytic (GCLC), GCLC (gene 2729)
In words: LTEA_HepaRG_GCLC: Life Technologies and Expression Analysis (LTEA) Assay for Glutamate-cysteine ligase catalytic (GCLC) using HepaRG (AID 2283498). An outline of the steps: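 HepaRG, 48 h exposure, 8-pt half-log series from 100 uM, 0.5% DMSO vehicle; TaqMan qRT-PCR for GCLC mRNA, housekeeping-normalized; bidirectional curve fit vs DMSO baseline.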

Read-out in experiment [11]: growth arrest and DNA damage 45 (GADD45G), GADD45G (gene 10912)
In words: LTEA_HepaRG_GADD45G: Life Technologies and Expression Analysis (LTEA) Assay for growth arrest and DNA damage 45 (GADD45G) using HepaRG (AID 2283499). An outline of the steps: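 Differentiated human HepaRG cells in serum-free induction medium were exposed for 48 h to 8 half-log concentrations up to 100 uM in 0.5% DMSO, in duplicate. GADD45G mRNA was measured by TaqMan qRT-PCR, normalised to ACTB, GAPDH and POLR2A, and fitted bidirectionally against DMSO.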

Read-out in experiment [12]: Glutamate-cysteine ligase regulatory (GCLM), GCLM (gene 2730)
In words: LTEA_HepaRG_GCLM: Life Technologies and Expression Analysis (LTEA) Assay for Glutamate-cysteine ligase regulatory (GCLM) using HepaRG (AID 2283500). In outline:
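In this multiplexed HepaRG gene-expression assay, GCLM mRNA change after 48 h treatment (8 concentrations, max 100 uM) was scored against DMSO by bidirectional curve fitting.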

Read-out in experiment [13]: Glutathione S-transferase M3 (GSTM3), GSTM3 (gene 2947)
In words: LTEA_HepaRG_GSTM3: Life Technologies and Expression Analysis (LTEA) Assay for Glutathione S-transferase M3 (GSTM3) using HepaRG (AID 2283501). An outline of the steps:
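Differentiated HepaRG cells in serum-free induction medium were exposed in duplicate for 48 h to 8 half-log concentrations up to 100 uM in 0.5% DMSO. GSTM3 mRNA was measured by TaqMan qRT-PCR, normalized to ACTB/GAPDH/POLR2A, and fitted bidirectionally versus DMSO.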

Read-out in experiment [14]: Ezrin (EZR), EZR (gene 7430)
In words: LTEA_HepaRG_EZR: Life Technologies and Expression Analysis (LTEA) Assay for Ezrin (EZR) using HepaRG (AID 2283491). In outline: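 Read-out is EZR transcript level by qRT-PCR, normalized to three housekeeping genes and fitted bidirectionally against the DMSO control. Human HepaRG cells received test chemicals for 48 h at eight half-log concentrations up to 100 uM in 0.5% DMSO.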

Active and inactive are the calls of the source. Rule for the calls: active = hit-call score of the fitted dose curve at least 0.9, where 1 is the maximum; inactive = score below 0.9.

Chain of Cytochrome P450 3A4 (Homo sapiens) (P08684 whole entry, looked up): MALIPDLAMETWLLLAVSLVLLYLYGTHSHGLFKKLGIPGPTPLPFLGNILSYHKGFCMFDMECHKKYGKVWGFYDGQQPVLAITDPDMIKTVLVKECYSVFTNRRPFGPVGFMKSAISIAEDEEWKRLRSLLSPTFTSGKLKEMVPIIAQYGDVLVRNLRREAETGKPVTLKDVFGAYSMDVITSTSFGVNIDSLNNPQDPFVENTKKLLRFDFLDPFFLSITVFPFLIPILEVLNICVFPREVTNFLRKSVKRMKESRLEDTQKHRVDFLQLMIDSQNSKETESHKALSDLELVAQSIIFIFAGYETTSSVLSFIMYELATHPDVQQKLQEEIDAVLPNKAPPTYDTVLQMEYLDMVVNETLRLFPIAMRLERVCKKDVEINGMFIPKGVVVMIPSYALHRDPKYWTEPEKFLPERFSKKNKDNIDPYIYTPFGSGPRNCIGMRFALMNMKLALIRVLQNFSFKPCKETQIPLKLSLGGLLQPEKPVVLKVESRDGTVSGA
Chain of Cytochrome P450 3A7 (Homo sapiens) (P24462 whole entry, looked up): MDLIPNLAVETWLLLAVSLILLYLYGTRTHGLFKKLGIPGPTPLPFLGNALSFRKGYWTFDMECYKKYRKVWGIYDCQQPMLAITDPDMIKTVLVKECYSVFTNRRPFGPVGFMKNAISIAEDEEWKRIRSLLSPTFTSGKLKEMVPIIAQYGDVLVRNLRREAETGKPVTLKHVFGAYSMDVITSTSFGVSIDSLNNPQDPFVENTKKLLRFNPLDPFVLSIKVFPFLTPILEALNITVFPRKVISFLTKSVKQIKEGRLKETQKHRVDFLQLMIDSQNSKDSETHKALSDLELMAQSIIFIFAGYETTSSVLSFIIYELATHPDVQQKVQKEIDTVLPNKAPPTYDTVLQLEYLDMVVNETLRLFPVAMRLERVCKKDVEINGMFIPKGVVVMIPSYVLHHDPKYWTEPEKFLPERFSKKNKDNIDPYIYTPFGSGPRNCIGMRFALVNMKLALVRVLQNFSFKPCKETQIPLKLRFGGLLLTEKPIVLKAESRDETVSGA

`CCOP(=S)(Oc1cnc(C(C)(C)C)nc1)OC(C)C` (configuration not stated): the call (in the experiment with CYP2C8 (gene 1558); with CYP2C9 (gene 1559); in experiment [2]; in [3]; in experiment [4]; in experiment [5]) was inactive. Also, the outcome (with CYP3A5 (gene 1577); in experiment [7]; in [9]; in experiment [10]; in experiment [11]; in [12]) was inactive. Besides, the compound was classed as inactive in experiment [13]. Also, the half-maximal activity concentration (AC50) with CYP2E1 (gene 1571) is 26.8 µM (active); in the experiment with CYP4A11 (gene 1579), 50 µM (active); in experiment [1], 13.9 µM (active); in experiment [6], 2.01 µM (active); in experiment [8], 4.63 µM (active).
For `Nc1c(Cl)cc([N+](=O)[O-])cc1Cl`, the half-maximal activity concentration (AC50) with CYP2C8 (gene 1558) was 78.4 µM (active); with CYP2C9 (gene 1559) it was 63.8 µM (active); with CYP2E1 (gene 1571), 40.4 µM (active); in the experiment with CYP4A11 (gene 1579), 67.4 µM (active); in experiment [1], 11.5 µM (active); in experiment [2], 35.1 µM (active). Moreover, the half-maximal activity concentration (AC50) in experiment [4] is 31.8 µM (active); in [5], 84.2 µM (active); with CYP3A5 (gene 1577), 27.5 µM (active); in experiment [6], 41.8 µM (active); in experiment [7] it was 74.2 µM (active); in [8], 50 µM (active). For the same compound, the AC50 in experiment [9] was 64.7 µM (active); in experiment [10], 88 µM (active); in experiment [11] it was 50 µM (active); in experiment [13], 50 µM (active). Also, the compound was called inactive in experiment [3] and in experiment [12].
With `CCCCN(CC)c1c([N+](=O)[O-])cc(C(F)(F)F)cc1[N+](=O)[O-]`, the compound was classed as inactive (with CYP2C8 (gene 1558); in the experiment with CYP2E1 (gene 1571); with CYP4A11 (gene 1579); in experiment [2]; in experiment [3]; in experiment [4]). Also, the outcome (in experiment [14]; in experiment [5]; in the experiment with CYP3A5 (gene 1577); in [6]; in experiment [7]; in experiment [8]) was inactive. Further, the call in experiment [9], in [10], in experiment [11], in [12] and in experiment [13] was inactive. The half-maximal activity concentration (AC50) in [1] was 23.2 µM (active).
In the case of `CC(Oc1cccc(Cl)c1)C(=O)O` (configuration not stated), the half-maximal activity concentration (AC50) with CYP2C8 (gene 1558) was 14.4 µM (active); with CYP2C9 (gene 1559) it was 2.04 µM (active); with CYP2E1 (gene 1571), 4.01 µM (active); in experiment [1], 10 µM (active); in [5], 14.2 µM (active). Besides, the outcome (with CYP4A11 (gene 1579); in [2]; in experiment [3]; in experiment [4]; with CYP3A5 (gene 1577); in experiment [6]) was inactive. The result in [7], in experiment [8], in experiment [9], in experiment [10], in experiment [11] and in [12] was inactive. Moreover, in experiment [13], the compound was called inactive.

These data come from PubChem BioAssay (EPA / NIEHS).
